The panel holds about 83,000 compounds, 20% with a hit somewhere; the sample as a whole holds those more often.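 Single-dose data. Exposure time 48 hours. Values below 10 considered active.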 Values without a mark were called inactive. The source made the active and inactive calls.

This assay concerns MDA-MB-468 breast. The assay is described as follows: NCI-60 one-dose screen, 48 h (100 = growth as untreated, 0 = no growth, -100 = all killed). The settings on record: 10 µM unless noted.
As for `Clc1ccc(C(SCc2ccccc2)SCc2ccccc2)cc1`, the growth was 77.7%. For `O=C(NNc1nc2cc(F)ccc2n2c(CO)ccc12)c1cnccn1` the value was -14% (active); for `COc1ccc(N2CCN(C3=C(Cl)C(=O)c4ncccc4C3=O)CC2)cc1`, -57.8% (active); for `COc1ccccc1N1CCN(C(CNS(=O)(=O)c2ccc(Cl)cc2)c2cccnc2)CC1` (stereo not given), 98.8%.

As for `COc1ccc(Cl)cc1NC(=O)c1cc2c([nH]1)-c1nc(NC(=O)C(C)(C)C)sc1CC2`, the growth was 84.9%. Take `CCCn1cnc2c(c1=N)C(c1ccc(F)cc1)c1sc3c(CC)cccc3c1O2` (stereo not given): the growth was -47.9% (active). The value for `Cn1ccc(=Nc2ccc(NC(=O)c3ccc(N=c4ccn(C)c5ccc([N+](=O)[O-])cc45)cc3)cc2)cc1` was -2.24% (active); that for `O=[N+]([O-])c1ccc(-c2ncc(-c3ccc(O)cc3O)[nH]2)cc1` was 107%. On to `Nc1c(Br)cc2c(c1Br)Cc1cc(Cl)ccc1-2`, for which the growth was -5.33% (active).

Regarding `COc1ccc(S(=O)(=O)NCCCNc2nccc(-c3c(-c4cccc(N)c4)nc4sccn34)n2)cc1`, the growth is 78.7%. Consider `COc1ccc(C2C(C#N)=C(N)Oc3n[nH]c(-c4cccs4)c32)cc1I` (stereo not given), for which the growth is 86.8%.

Regarding `C=C1CCc2nc(SCC(=O)O)ccc2N1`, the growth is 97.3%. Take `O=C(CCl)Nc1ccc(NC(=O)c2cc(Cl)ccc2O)c(Cl)c1`: the growth is 79.7%. The value for `NC(N)=N/N=C(/c1ccccc1)c1ccc(F)cc1` was 14.9%. For `c1c[nH]c(CNC2CCCCC2)c1` the value was 141%.

The values above are taken from PubChem BioAssay (NCI).
